Assay results taken from PubChem BioAssay AID1159580 (chemical genetic matrix, 2015).
Hit rate of the full screen: of about 5,500 compounds, about 2,000 (36%) were called active. Another 18% or so got no clear call; they are omitted. No stated cut-off is given here; in the data, active means normalized growth mostly below about 0.91 (no sharp cut-off); inconclusive means no clear call, values can overlap the other calls; inactive means mostly above about 0.92. Some of the results follow.

Test: chemical genetic growth profiling, strain panel (AID 1159580);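 further: tested at 20 µM; growth read once vehicle control cultures reached saturation at 30 °C; 1 = growth at the plate median or of vehicle wells; lower values mean less growth of the strain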
Conditions: S. cerevisiae deletion strains, growth OD

Measured: normalized growth

CN1CCC2(CCN3CCc4c(oc5ccccc45)C3C2)N(C)C1=O (stereo not drawn)
inactive: locus YAL013W, strain DEP1, active compounds read low 1.02 | locus YAL040C, strain CLN3, active compounds read low 1 | locus YCL061C, strain MRC1 (second series), active compounds read low 1 | locus YDR150W, strain NUM1, active compounds read low 0.996 | locus YDR363W, strain ESC2, active compounds read low 1.02 | locus YER002W, strain NOP16, active compounds read low 1.01 | locus YMR263W, strain SAP30, active compounds read low 1 | locus YNL153C, strain GIM3, active compounds read low 1 | locus YNL175C, strain NOP13, active compounds read low 1 | locus YNL197C, strain WHI3, active compounds read low 1.01 | locus YNL224C, strain SQS1, active compounds read low 1.01 | locus YOR083W, strain WHI5 (second series), active compounds read low 1.02 | locus YPL055C, strain LGE1, active compounds read low 1
